# Compound activity from PubChem BioAssay.
# VDR inhibitor: blocks the human vitamin D receptor; VDR-SRC2-3 peptide fluorescence polarization, 2 h; AID 504847; 0.93% of 400,000 active; Potency, µM, without a hit: max response, negative = inhibition, usual class: inhibitors; also: potency is read from the fitted curve at half-maximal effect
#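 Inhibition of the VDR/SRC2-3 peptide interaction is quantified by fluorescence polarization. Compounds (23 nl, pintool) incubate with the reagents for 2 hours at ambient room temperature.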
# PLK1 PBD block: PLK1 (human) polo-box domain binding inhibition. 2.8% of 360,000 active. Plk1 PBD binding of FITC phosphopeptide, fluorescence polarization. AID 720504. Potency, µM, for the others: max response, negative = inhibition, actives largely listed as inhibitors. P53350; also: potency is read from the fitted curve at half-maximal effect; series mostly up to about 57 µM; nearly all actives have a fitted effect of over 65% in size
# CCT chaperon mod: modulators of cytosolic chaperonin (CCT/TRiC) activity | purified chaperonin ATPase assay, HTRF ADP detection, 30 min | activity change, % (test concentration not listed), hits read low | 0.3% of 360,000 active; in the data active = activity change below about -30%
#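 Enzyme 40 or 20 nM (batch-dependent) in Tris pH 7.4/KCl/MgCl2/DTT; cpd 76 uM single point; ATP 10 uM; 30 min 37 °C; Transcreener ADP HTRF detection, 30 min RT; ratio 665/615.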
# Sfp PPTase inh: blocks B. subtilis Sfp PPTase activity | AID 1490 | 3.5% of 310,000 active | Potency, µM, without a hit: largest response in the series, negative = inhibition, actives largely listed as inhibitors | Q9F4F7 | Biochemical Sfp PPTase activity, qHTS;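 also: the enzyme is Sfp with the accession as filed and its product quenches rhodamine fluorescence; potency is read from the fitted curve at half-maximal effect; 0% = enzyme reaction without inhibitor and -100% = no enzyme wells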
#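 Step 1, compound plus 15 nM Sfp-PPTase, 15 min, room temperature. Step 2, add rhodamine-CoA (5 uM) and BHQ-2-YbbR (12.5 uM). Step 3, read 525/598 nm fluorescence at 0 and 30 min.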
# G9a inh: inhibitors of human histone lysine methyltransferase G9a; 8.8% of 350,000 active; Potency, µM (doses to about 102 µM), inactives show top-dose activity, negative = inhibition, hits mostly inhibitors; G9a H3K9 monomethylation, AlphaScreen, 2 h; AID 504332; Q96KQ7; also: potency is read from the fitted curve at half-maximal effect; nearly all actives have a fitted effect of over 75% in size
# Target sequence (Q96KQ7 913-1193 limits assumed): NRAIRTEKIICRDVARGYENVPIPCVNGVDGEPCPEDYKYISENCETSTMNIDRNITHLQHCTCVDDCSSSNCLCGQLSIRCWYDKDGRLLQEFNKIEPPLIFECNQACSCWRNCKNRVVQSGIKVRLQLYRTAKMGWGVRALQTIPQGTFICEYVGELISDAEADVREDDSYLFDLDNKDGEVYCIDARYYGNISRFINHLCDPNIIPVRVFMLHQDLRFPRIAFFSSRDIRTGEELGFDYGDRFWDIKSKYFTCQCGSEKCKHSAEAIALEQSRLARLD
#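 Chemiluminescent proximity detection of H3K9 monomethylation, read after 10 min bead incubation in the dark. Reaction: 20 nM G9a, 500 nM biotin-H3K9 peptide, 20 uM SAM cofactor, 2 h, room temperature, following 15 min enzyme-compound preincubation.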
# MmCpn inh: blocks the Methanococcus maripaludis chaperonin Mm-Cpn; 0.031% of 330,000 active; AID 504842; Potency, µM (highest dose often 76.9 µM), without a hit: top-dose activity, negative = inhibition, hits mostly inhibitors; purified Mm-Cpn ATPase, ADP Transcreener TR-FRET; also: potency is read from the fitted curve at half-maximal effect; nearly all actives have a fitted effect of over 80% in size
#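 ATPase turnover read by TR-FRET ADP competition (Eu cryptate antibody/ADP-d2, 665/590 nm): 10uM ATP final, 25nM Mm-CPN final, 30 min 37degC after 10-min compound preincubation, pH 7.4 Tris/KCl/MgCl2/DTT buffer.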
# * = called active by the depositor; ? = inconclusive; · = no result shown; [ ] = remark or other dose. Most compounds without a hit are left out; they make up all but 10% or so of the library. Unless noted, calls follow the shape of the dose curve; as a rule, active = well fitted curve in the direction sought with a large enough effect; inconclusive = small, poorly fitted or top-dose-only effect, or another doubt; inactive = no such curve, though single readings can be large; an effect the other way counts as inactive or inconclusive. Unless noted, % is scaled to controls: 0 for no effect and ±100 for the full control effect.
SMILES,VDR inhibitor,PLK1 PBD block,CCT chaperon mod,Sfp PPTase inh,G9a inh,MmCpn inh
COC(=O)CSc1nc2c(c(-c3ccc(C)o3)c1C#N)CCCC2,15%,-4%,-2,50µM*,?,-6%
Cc1ccc(C(=O)Nc2ncc(C)s2)o1,-7%,-3%,0,-1%,-41%[59 µM],-1%
O=C(COC(=O)c1cc(S(=O)(=O)N2CCCCC2)ccc1Cl)NC1CCCCC1,·,-6%,0,·,·,·
Cc1ccc(S(=O)(=O)CCC(=O)OCC(=O)Nc2sccc2C#N)cc1,·,-3%,2,·,·,·
COc1cc(C(=S)N2CCCCC2)ccc1OCC(=O)Nc1ccccc1Cl,-9%,-28%,-2,16%,?,0%
O=C(/C=C/c1ccccc1[N+](=O)[O-])N1CCCCC1,11%,?,0,-2%,-42%,-1%
Cc1ccc(S(=O)(=O)Nc2ccc(=O)n(Cc3ccc(Cl)c(Cl)c3)c2)cc1,-2%,-20%,-1,?,?,3%
CC(=O)N[C@H](CS)C(=O)O,6%,·,·,-39%,2%[2.33 µM],·
Cc1ccc(NC(=O)CC(C)S(=O)(=O)c2ccc3c(c2)NC(=O)CO3)cc1C (stereo not given),-2%,24µM*,3,15%,-7%[59 µM],0%
O=C(NNC(=S)NC(=O)c1cccs1)c1cccnc1,-12%,-24%,0,0%,45µM*,-2%
Cc1noc(C)c1C(=O)NNc1cc(Cl)ccc1Cl,-11%,-11%,0,-14%,79µM*,0%
Cc1ccc(-c2cccc(NC(=O)C3C4C=CC(C4)C3C(=O)O)c2)o1 (stereo not given),-8%,?,-1,35µM*,?,1%
Cc1c(CN2CCN(CC(C)(C)C)C(CCO)C2)[nH]c2ccccc12 (stereo not given),-9%,1%,1,2%,71µM*,0%
COc1cc(C(=S)N2CCOCC2)ccc1OS(=O)(=O)c1ccc(Cl)cc1,-13%,?,0,-5%,35µM*,3%
CC(=O)OC[C@@H]1O[C@@H](O/N=C2/C[C@@H](O)[C@@H](O)[C@@H]3[C@@H]4C(=O)N(C(C)(C)C)C(=O)[C@H]4CC[C@H]23)[C@H](OC(C)=O)[C@H](OC(C)=O)[C@@H]1OC(C)=O,·,·,·,19%,·,·
COc1ccc(OC)c(CNc2ncnc3onc(-c4ccc(Cl)cc4)c23)c1,-8%,·,·,·,4%[59 µM],·
CC1/C=C/C=C/C=C/C=C/C=C/C=C/C=C/C(OC2OC(C)C(O)C(N)C2O)CC2O[C@@](O)(CC(O)CC(O)C(O)CCC(O)CC(O)CC(=O)OC(C)[C@H](C)C1O)CC(O)C2C(=O)O (stereo not given in full),50µM*,·,·,-65%,?,·
COc1ccc(CN2CCN(c3ccccn3)CC2)c(OC)c1,-3%,3%,1,-23%,?,1%
COc1cc(-c2nnc(SCC(=O)Nc3cccc(C#N)c3)o2)cc(OC)c1OC,9%,·,·,·,?,·
CCOc1ccc(-n2c(SCc3ccc([N+](=O)[O-])cc3)nnc2-c2ccc(OC)cc2)cc1,-22%,-10%,-16,-11%,8.9µM*,0%
O=C(/C=C/Nc1ccc(Nc2ccccc2)cc1)c1cccs1,10%,15%,-7,6%,4µM*,1%
CC(=O)N(CC1CCCO1)c1nnc(-c2ccccn2)s1 (stereo not given),-3%,-5%,-2,-3%,56µM*,-2%
COc1ccccc1CNC(=O)COC(=O)c1cc(C)oc1C,13%,-3%,0,18%,-34%,-2%
O=C(/C=C/c1ccco1)c1cccnc1,-28%,-29%,-3,50µM*,40µM*,-1%
COc1ccc(-n2c(=O)c(C)nc3cnc(Nc4ccccc4)nc32)cc1,6%,·,·,17%,-2%[12.7 µM],·
SMILES,VDR inhibitor,PLK1 PBD block,CCT chaperon mod,Sfp PPTase inh,G9a inh,MmCpn inh
COc1ccc(N2C(=O)C(Cl)=C(Nc3ccccc3O)C2=O)cc1,-28%,12µM*,-5,45µM*,3.5µM*,1%
COc1ccc(C)cc1NC(=O)C(=O)NCCc1csc2nc(-c3ccccc3F)nn12,10%,·,·,·,7%[59 µM],·
COc1ccc(OCCOCCN2CCc3ccccc3C2)cc1,-1%,-4%,2,0%,10µM*,0%
O=S(=O)(Nc1ccc(N2CCCCC2)cc1)c1ccc(F)c(F)c1,5%,-8%,4,11%,13µM*,0%
Nc1nc2ncccn2c1-c1ccc(F)cc1,·,-8%,·,·,·,·
COc1ccc(NS(=O)(=O)c2ccc(NC(=S)NC(=O)c3ccc(Br)cc3)cc2)nn1,-21%,-8%,-16,-27%,18µM*,0%
O=[N+]([O-])c1ccc2nonc2c1Nc1cccc(F)c1,0%,-7%,1,7%,-19%,1%
Cc1occc1-c1n[nH]c(=S)n1C,-7%,?,1,5%,35µM*,-4%
CCN(CC)C(=O)c1sc(NC(=O)c2ccc3c(c2)OCO3)c(C(N)=O)c1C,7%,-18%,-2,4%,·,2%
O=C1NC(c2cccc([N+](=O)[O-])c2)=CCN1c1ccccc1O,2%,-10%,2,8%,19µM*,2%
CC(=O)c1ccc(OCCCN2CCCCC2)cc1,15%,-3%,-3,-14%,3.5µM*,0%
C=CCSc1nc2sc3c(c2c(=O)n1-c1ccccc1)CCN(C)C3,7%,-13%,-1,-8%,14%[0.501 µM],-8%
COc1cccc(CC(=O)NCc2ccc3c(c2)CCN3C(C)=O)c1,0%,·,·,·,2%[59 µM],·
Cc1ccc(C(=O)Nc2ccc3nc(SCC(=O)N4CCCc5ccccc54)sc3c2)cc1,20%,·,·,·,-27%[59 µM],·
